RMI-FANCM inh: RMI-FANCM interaction inhibition | Fluorescence polarization, RMI core complex with F-MM2 peptide; active compounds read low | FP signal (polarization) at 33 µM | 70,000 compounds, 0.58% hits | AID 1159607; in the data active = FP signal below about 40
Each line names hits and unclear results; the compound was inactive in the other large screens; ! = not active in a repeat. The full list was thinned out, with hits kept by preference.

COCc1cc(C)nc2oc(C(=O)c3ccccc3)c(N)c12	none
COc1ccc(-c2c[nH]c(=S)n2-c2ccc(F)cc2)cc1	none
O=C(O)CCCNC(=O)COc1ccccc1OCC(=O)NCCCC(=O)O	none
CCOC(=O)c1oc2nc3c(c(-c4cccnc4)c2c1N)CCc1ccccc1-3	RMI-FANCM inh 37
c1ccc(Oc2cccc(Oc3ccccc3)c2)cc1	none
COc1ccc2nc(-c3ccc(OC)c(NC(=O)c4ccccc4C)c3)cn2n1	none
Cn1c(SCC(=O)Nc2cccc(Cl)c2)nnc1-c1cccn(C)c1=O	none
COc1ccc(C(Nc2cc(C)on2)c2c(C)[nH]c3ccccc23)cc1OC (centres undefined)	none
Cc1ccc2nc3sc(Nc4ccc(Br)cc4)nn3c(=O)c2c1	none
CCCOc1ccc(Br)cc1C1C(C(N)=O)=C(C)Nc2ncnn21 (centres undefined)	none
O=C(/C=C/c1ccco1)c1c(-c2ccccc2)c2cc(Cl)ccc2[nH]c1=O	RMI-FANCM inh 0
CCOCC(=O)Nc1cc(-c2ccco2)nn1-c1nc(C)c(C)c(=O)[nH]1	none
O=C(O)c1ccc(-c2nccs2)s1	none
CC(Oc1ccc(F)cc1)C(=O)NCCCn1nc(-c2ccc(Cl)cc2)ccc1=O (centres undefined)	none
O=C1C([N+](=O)[O-])=C(O)c2cccc3cccc1c23	RMI-FANCM inh -1
c1ccc2c(c1)Nc1nc3ccccc3nc1N2	RMI-FANCM inh -3
CC(C)(C)c1ccc(S(=O)(=O)NCc2ccco2)cc1	none
S=c1[nH]nc(-c2ccncc2)n1/N=C\c1cn(-c2ccccc2)nc1-c1cccs1	none
Cc1ccc(-c2ccc(/C=C(\C#N)c3nc4ccccc4s3)o2)c([N+](=O)[O-])c1	none
CCOC(=O)c1ccc2nc(NC(=O)c3ccccc3I)sc2c1	none
O=S(=O)(Nc1ccc(NCC2CCCO2)nn1)c1ccccc1 (centres undefined)	none
COc1ccccc1-c1nc(=S)c(C(C)=O)c(C)[nH]1	none
COc1ccc(Cl)cc1-n1c(N)c(C(=O)NC2CCCCC2)sc1=S	none
O=C(COc1ccc(Cl)cc1Cl)Nc1ccc(N2CCCC2=O)cc1	none
N#C/C(=C\c1ccc(Cl)c(Cl)c1)c1nc2ccccc2c(=O)[nH]1	none
CCOc1ccc(-c2csc(NC(=O)C3CCCCC3)n2)cc1	none
COC(CNc1ncnc2c1cnn2-c1ccc(F)cc1)OC	none
CC1=C(C)CC2C(=O)N(C(Cc3ccccc3)C(=O)O)C(=O)C2C1 (centres undefined)	none
Nc1c(S(=O)(=O)c2ccc(F)cc2)c2nc3ccccc3nc2n1Cc1cccs1	none
O=C(NCCc1ccc(N2CCCC2)cc1)C(=O)NCc1ccc(Cl)cc1	none
O=C(c1ccno1)N1CCN(C2c3ccccc3-c3ccccc32)CC1	RMI-FANCM inh -13!
Cc1cc(O)c2c(c1)Cc1cccc(O)c1C2=O	RMI-FANCM inh -15
COC(=O)c1ccc(NC(=O)CSc2nnc3[nH]c(=O)ccn23)cc1	none
O=[N+]([O-])c1ccccc1O[C@@H]1O[C@H](CO)[C@H](O)[C@H](O)[C@H]1O	none
Cc1ccc(Cl)cc1N1CCN(Cc2nc3c(c(=O)[nH]c(=O)n3C)n2Cc2cccc3ccccc23)CC1	none
C[C@]12CC=CCC1CCC1C2CC[C@](C)(C(=O)O)C1/C=C1/Nc2ccccc2C1=O (some centres undefined)	RMI-FANCM inh 35!
COc1ccc(-c2c3c(nc4sc(C(=O)c5ccc6c(c5)OCCO6)c(N)c24)CC(C)(C)CC3=O)cc1	RMI-FANCM inh -6
N/C(Cc1cccs1)=N/OC(=O)Nc1cccc2ccccc12	none
Cc1cc(NC(=O)c2cc3ccccc3oc2=O)n(C)n1	none
COc1ccc(-c2c3c(nc4sc(C(=O)c5ccc(Cl)c(Cl)c5)c(N)c24)CC(C)(C)CC3=O)cc1	none
Cc1cc2c(cc1C)NC(CC(=O)Nc1ccc(Cl)cc1[N+](=O)[O-])C(=O)N2 (centres undefined)	none
Cc1ccccc1Cn1cnc2c(cnn2CCNC(=O)c2c(-c3ccccc3Cl)noc2C)c1=O	none
O=C(CCS(=O)(=O)c1ccc(F)cc1)Nc1nnc(-c2cccnc2)o1	none
COc1cc(/C=N\NC(=S)Nc2ccc(F)cc2)ccc1OS(C)(=O)=O	none
Oc1ccc(Cl)cc1C=Nc1cccc(C(F)(F)F)c1	none
COc1ccccc1NC(=O)N1CCn2cccc2C1c1ccc(Br)cc1 (centres undefined)	none
COc1cccc2c1C(=O)c1c(O)c3c(c(O)c1C2=O)C[C@@](O)(C(C)=O)C[C@@H]3O[C@H]1C[C@H](N)[C@H](O)[C@H](C)O1	none
Cc1csc2n1c(C(=O)c1ccc(Cl)cc1)c(C)[n+]2-c1ccccc1	none
CC(=O)Nc1cccc(C2=CC(c3cccc(Br)c3)n3ncnc3N2)c1 (centres undefined)	RMI-FANCM inh 5
CC1(C)COc2ccc(N)cc2NC1=O	RMI-FANCM inh 37
COc1cccc(-c2noc(CN3C(=O)COc4ccccc43)n2)c1OC	none
COc1ccc(CNC(=O)c2csc(NC(=O)c3ccccc3)n2)cc1	none
COc1cc2nc(Nc3nc4ccc5sc(C)nc5c4s3)sc2cc1OC	none
O=C(COc1ccccc1)Nc1ccc2c(c1)N(C(=O)c1ccccc1)CCC2	none
C=CCN1C(=O)C(C)(C)COc2cc(NS(=O)(=O)c3ccc(NC(=O)CCC)cc3)ccc21	none
O=C(CN1C(=O)c2ccccc2C1=O)Nc1ccc2c(c1)N(C(=O)c1cccs1)CCC2	none
CCC(C(=O)Nc1cc(-c2ccco2)nn1-c1nc(C)c(C)c(=O)[nH]1)c1ccccc1 (centres undefined)	RMI-FANCM inh 31
